Measured values as given in PubChem BioAssay (NCATS).
Records with an inconclusive call do not appear. Activity calls are given as the source filed them. Calls come from the whole dose curve; as a rule, active = well fitted cell-killing curve with a large enough effect; inconclusive = small, poorly fitted or top-dose-only effect, or effect the other way; inactive = flat fitted curve, though single readings scatter.

Assays:
Experiment in all cases: Primary qHTS to identify gynecologic anti-cancer compounds using libraries of approved drugs and bioactive compounds (AID 1345084); note: nearly all actives have a fitted effect of over 55% in size
[1] = tested on: C33A; conditions: Gynecologic cancer cell panel viability, ATPlite luminescence, 48 h; series mostly up to 57.5 µM
Method in brief: (§1)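 Luminescence from the ATPlite ATP-monitoring reagent indicates viable cell number; lower signal means cytotoxicity. Cells received compound 16 h after seeding and were exposed for 48 h across five concentrations.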

[2] = tested on: CAOV3; conditions: Gynecologic cancer cell panel viability, ATPlite luminescence, 48 h; series mostly up to 57.5 µM
Method in brief: as §1

[3] = tested on: CASKI; conditions: Gynecologic cancer cell panel viability, ATPlite luminescence, 48 h; series mostly up to 57.5 µM
Method in brief: as §1

[4] = tested on: Es-2; conditions: Gynecologic cancer cell panel viability, ATPlite luminescence, 48 h; series mostly up to 57.5 µM
Method in brief: as §1

[5] = tested on: HeLa; conditions: Gynecologic cancer cell panel viability, ATPlite luminescence, 48 h; series mostly up to 57.5 µM
Method in brief: as §1

[6] = tested on: Hek293T; conditions: Gynecologic cancer cell panel viability, ATPlite luminescence, 48 h, control line for the selectivity index; series mostly up to 57.5 µM
Method in brief: as §1

[7] = tested on: JEG-3; conditions: Gynecologic cancer cell panel viability, ATPlite luminescence, 48 h; series mostly up to 57.5 µM
Method in brief: as §1

[8] = tested on: OV90; conditions: Gynecologic cancer cell panel viability, ATPlite luminescence, 48 h; series mostly up to 57.5 µM
Method in brief: as §1

[9] = tested on: PA-1; conditions: Gynecologic cancer cell panel viability, ATPlite luminescence, 48 h; series mostly up to 57.5 µM
Method in brief: as §1

Measured: Potency

Cn1cc(-c2ccc(F)c(C(F)(F)F)c2)nc1C1CCN(c2ncnc3[nH]ncc23)CC1
inactive: [1] | [2] | [3] | [4] | [5] | [6] | [7] | [8] | [9]

O=C(Nc1ccc(Cl)cc1)c1ccccc1NCc1ccncc1
inactive: [1] | [2] | [3] | [4] | [5] | [6] | [7] | [8] | [9]

CC(=O)O[C@@H]1C[C@@]2(C)C(CC[C@]3(C)C2CC=C2C4CC(C)(C)CC[C@]4(C(=O)O)CC[C@]23C)C(C)(C)[C@H]1O (stereo partly specified)
inactive: [1] | [2] | [3] | [4] | [5] | [6] | [7] | [8] | [9]

C#CCNCc1cc2cc(OCc3ccccc3)ccc2[nH]1
inactive: [1] | [2] | [3] | [4] | [5] | [6] | [7] | [8] | [9]

CCCCCc1ccc(/C=C/C(=O)Nc2cc(Cl)ccc2C(=O)O)cc1
inactive: [1] | [2] | [3] | [4] | [5] | [6] | [7] | [8] | [9]

Cc1ccc(N2CCN(CCC3NC(=O)c4ccccc43)CC2)cc1C (stereo unspecified)
inactive: [1] | [2] | [3] | [4] | [5] | [6] | [7] | [8] | [9]

COc1ccc(CCCN2CCC(COC(c3ccccc3)c3ccccc3)CC2)cc1
inactive: [1] | [2] | [3] | [4] | [5] | [6] | [7] | [8] | [9]

CN(C)C(=O)C(=O)c1cn(C)c2cc(Cl)c(C(=O)N3CCC(Cc4ccc(F)cc4)CC3)cc12
inactive: [1] | [2] | [3] | [4] | [5] | [6] | [7] | [8] | [9]

COC(=O)C[C@H]1C(C)(C)[C@H](OC(=O)c2ccccc2)C2CC3=C4CC(=O)O[C@@H](c5ccoc5)[C@]4(C)CCC3[C@@]1(C)C2=O (stereo partly specified)
inactive: [1] | [2] | [3] | [4] | [5] | [6] | [7] | [8] | [9]

COc1ccc(-c2cnc3c(-c4cccc5ncccc45)cnn3c2)cc1
inactive: [1] | [2] | [3] | [4] | [5] | [6] | [7] | [8] | [9]

CC(C)(N)c1ncc(-c2ccc(OC(F)(F)F)cc2)[nH]1
inactive: [1] | [2] | [3] | [4] | [5] | [6] | [7] | [8] | [9]

CC1(C)OC[C@H](NC(=O)Nc2ccc(Br)cc2Br)[C@H](c2ccccc2)O1
inactive: [1] | [2] | [3] | [4] | [5] | [6] | [7] | [8] | [9]

O=c1cc(N2CCN(c3cccc(C(F)(F)F)c3)CC2)[nH]c(=O)n1C1CCCCC1
inactive: [1] | [2] | [3] | [4] | [5] | [6] | [7] | [8] | [9]

O=C(C(Cc1cccc(C(F)(F)F)c1)NS(=O)(=O)c1cc(F)c2c(c1)CCNC2)N1CCCC1 (stereo unspecified)
inactive: [1] | [2] | [3] | [4] | [5] | [6] | [7] | [8] | [9]

COc1c(F)cccc1C(=O)N1C[C@@H](C)CC[C@H]1CNc1ccc(Br)cn1
inactive: [1] | [2] | [3] | [4] | [5] | [6] | [7] | [8] | [9]

CN(C)CC#CCCC(=O)C(O)(c1ccccc1)C1CCC1 (stereo unspecified)
inactive: [1] | [2] | [3] | [4] | [5] | [6] | [7] | [8] | [9]

CC(C)=CCCC1(C)C2CCC1(C)C(O)C2 (stereo unspecified)
inactive: [1] | [2] | [3] | [4] | [5] | [6] | [7] | [8] | [9]

CCOC(=O)N1c2ccc(C(F)(F)F)cc2C(N(Cc2cc(C(F)(F)F)cc(C(F)(F)F)c2)C(=O)OC)CC1CC (stereo unspecified)
inactive: [1] | [2] | [3] | [4] | [5] | [6] | [7] | [8] | [9]

C/C=C/CCC1Cc2cc(O)c(CCCC)c(O)c2C(=O)O1 (stereo unspecified)
inactive: [1] | [2] | [3] | [4] | [5] | [6] | [7] | [8] | [9]

CCOc1nc(NC(=O)Cc2cc(OC)ccc2OC)cc(N)c1C#N
inactive: [1] | [2] | [3] | [4] | [5] | [6] | [7] | [8] | [9]

N#Cc1ccc(N2N=C3c4ccc(C(=O)O)cc4CC[C@@H]3[C@@H]2C2CCCC2)cc1Cl
inactive: [1] | [2] | [3] | [4] | [5] | [6] | [7] | [8] | [9]

CCC(CC)Nc1nc(C)c(-c2ccc(OC(F)(F)F)cc2OC)nc1OC
inactive: [1] | [2] | [3] | [4] | [5] | [6] | [7] | [8] | [9]

COc1ccnc(CS(=O)c2nc3cc(OC(F)F)ccc3[nH]2)c1OC (stereo unspecified)
inactive: [1] | [2] | [3] | [4] | [5] | [6] | [7] | [8] | [9]

COc1ccc(Sc2ccc(NC(=O)c3ccccc3Cl)cc2C#N)cc1
inactive: [1] | [2] | [3] | [4] | [5] | [6] | [7] | [8] | [9]

COc1ccc(C2Oc3c(OC)cc(CCCO)cc3C2COC2OC(CO)C(O)C(O)C2O)cc1OC (stereo unspecified)
inactive: [1] | [2] | [3] | [4] | [5] | [6] | [7] | [8] | [9]

CC(C)(C)NC(=O)[C@H]1CC[C@H]2[C@@H]3CC[C@H]4NC(=O)CC[C@]4(C)[C@H]3CC[C@]12C
inactive: [1] | [2] | [3] | [4] | [5] | [6] | [7] | [8] | [9]

CC(=O)O[C@]1(C(C)=O)CC[C@H]2[C@@H]3CCC4=CC(=O)CCC4=C3[C@@H](c3ccc(N(C)C)cc3)C[C@@]21C
inactive: [1] | [2] | [3] | [4] | [5] | [6] | [7] | [8] | [9]

Cc1cc(-c2ncc(-c3cccnc3)cc2/C=C/c2ccccc2)cnc1-c1cccnc1
inactive: [1] | [2] | [3] | [4] | [5] | [6] | [7] | [8] | [9]

CC(C)n1c(=O)c(C(=O)NC2CC3CCC(C2)N3C[C@@H](O)CN(C)S(C)(=O)=O)cc2ccccc21 (stereo partly specified)
inactive: [1] | [2] | [3] | [4] | [5] | [6] | [7] | [8] | [9]

CCN1CCC[C@@H]1CNC(=O)c1ccc2c(c1)NC(=O)c1cccc(C)c1S2
inactive: [1] | [2] | [3] | [4] | [5] | [6] | [7] | [8] | [9]

COc1ccc(-c2csc(NC(=O)[C@H]3CCCCN3S(=O)(=O)c3ccc(C)cc3)n2)cc1
inactive: [1] | [2] | [3] | [4] | [5] | [6] | [7] | [8] | [9]

CC1(CO)CC2C(O)C3=C(CC(C)(O)C2C1)C(=O)OC3 (stereo unspecified)
inactive: [1] | [2] | [3] | [4] | [5] | [6] | [7] | [8] | [9]

CC(C)(C)OC(=O)c1ncn2c1C(C)(C)Nc1ccccc1-2
inactive: [1] | [2] | [3] | [4] | [5] | [6] | [7] | [8] | [9]

COc1cc(C(=O)NCC2(N(C)C)CCCC2)cc(OC)c1OCc1ccccc1
inactive: [1] | [2] | [3] | [4] | [5] | [6] | [7] | [8] | [9]

CC12CCC3C1C(c1c(cc(O)c(C(=O)c4ccccc4)c1O)O2)C3(C)C (stereo unspecified)
inactive: [1] | [2] | [3] | [4] | [5] | [6] | [7] | [8] | [9]

C=CCc1ccc(OC(C)Cc2ccc(OC)c(OC)c2)c(OC)c1 (stereo unspecified)
inactive: [1] | [2] | [3] | [4] | [5] | [6] | [7] | [8] | [9]

O=C(O)c1ccc(N2C(=O)/C(=C/c3ccc(-c4ccc([N+](=O)[O-])cc4)o3)C=C2c2ccccc2)cc1
inactive: [1] | [2] | [3] | [4] | [5] | [6] | [7] | [8] | [9]

COc1cc(NC(=O)c2cc(C3CC3)on2)c(OC)cc1Cl
inactive: [1] | [2] | [3] | [4] | [5] | [6] | [7] | [8] | [9]

Nc1nc2c(nc(Br)n2[C@@H]2O[C@@H]3COP(=O)(O)O[C@H]3[C@H]2O)c(=O)[nH]1
inactive: [1] | [2] | [3] | [4] | [5] | [6] | [7] | [8] | [9]
